The whole screen tested about 48,000 compounds, of which about 13,000 (27%) showed an effect of 50% or more. This is one part of the list.
system: Wolbachia pipientis; experiment: Anti-Wolbachia Cell-Based Screen; assay type: functional; parameters: scale not given: in the data most compounds retested in dose-response had high values; details: 5 µM

SMILES	Percent Effect [%]
O=C(c1ccc(Cl)cc1)N1CCC(N2CCNC2=O)CC1	109.7
NC(=O)COc1ccc(CNC(=O)CN2CCc3ccccc32)cc1	-10.38
CCCc1nc(CN(CC)C(=O)c2onc3ccccc23)no1	89.45
N#Cc1cccc(CN2CC3(CCCCN3c3cncnc3)CC2=O)c1.O=C(O)C(F)(F)F (stereo unspecified)	-19.74
Cc1noc(CN(Cc2ccco2)Cc2cccc3c2OCO3)n1	-16.92
O=C(NCc1nc[nH]n1)c1cc(COc2ccccc2F)[nH]n1	-17.12
CSCC(CCO)NC(=O)Nc1cccc(Br)c1 (stereo unspecified)	-3.109
O=C(NCCc1ccccc1)c1cn(CCNCc2cccnc2)nn1	-1.891
Cc1ccc(-c2nc(CCNC(=O)NC3CCN(C)CC3)co2)cc1	-5.87
CN(Cc1ccc(Cl)cc1)S(=O)(=O)N(C)Cc1cnn(C)c1	-1.179
O=C(CCN1CCN(c2ccc3nncn3n2)CC1)N1CCCCC1	90.26
CCc1cnc(N)nc1NCc1ccc(OC)c(OC)c1	-14.4
Cc1ccc(C(F)(F)F)cc1NC(=O)C1CCCN1 (stereo unspecified)	84.86
COCC(=O)N[C@H]1C[C@@H](Cc2cc(CN3CCOCC3)on2)C1(C)C	-1.513
CCS(=O)(=O)N1CCC(NCC2CNc3cc(C)nn3C2)CC1 (stereo unspecified)	-5.639
Cc1cccc(-n2cc(CNc3ncnc4c3CCNCC4)cn2)c1	94.66
Cc1noc(C2(C)CCN(C(=O)C(C)C)CC2)n1	126.4
Cn1cc(CN2CC3(CCN(Cc4ccsc4)C3)C2)cn1	-4.449
CC(C)(C(=O)NCCS(N)(=O)=O)c1cccc(Br)c1	-14.63
NC(=O)C1CCCN(Cc2ccc(C(=O)Nc3cnns3)cc2)C1 (stereo unspecified)	103.7
CCc1cccc(CC)c1NC(=O)c1ccccc1N(C)S(C)(=O)=O	109.8
Cc1noc(C)c1CC(=O)N1CC[C@@](C)(O)[C@H](Oc2ccccc2)C1	138.5
Cc1ccc(C)c(CN2C[C@H]3CC[C@@H]2CN(C(=O)c2cccnc2)C3)c1	3.177
O=C(C1CCC1)N1CC[C@@H]2CN(Cc3cccnc3)S(=O)(=O)[C@@H]2CC1	102.5
COc1cccc(CN(C)C(=O)CCC(=O)c2ccc(Cl)cc2)c1OC	-4.229
Cc1cnccc1-n1nc(C(C)C)nc1CCc1cnccn1	-10.93

SMILES	Percent Effect [%]
COCc1cccc(CNC(=O)CN2CCCC2c2noc(C)n2)c1 (stereo unspecified)	-0.5396
CC(=O)N[C@@H]1Cc2ccccc2[C@H]1Nc1cc(C2CC2)ncn1	-3.919
Cc1nnc(CN(C)CCCOc2cccc(Cl)c2)o1	-9.851
Cc1cc(NC(=O)NCC(c2ccc(C)o2)N2CCOCC2)n(C)n1 (stereo unspecified)	126.3
CC(C)NC(=O)N1CCCn2cnc(CN3CCCC3=O)c2C1	81.15
CC(C)NC(=O)N1CC[C@@H]2CN(Cc3cccc(Cl)c3)S(=O)(=O)[C@@H]2CC1	-12.85
Cc1cc(CNCC2Cn3nnc(C)c3CO2)oc1C.O=C(O)C(F)(F)F (stereo unspecified)	-14.18
CCNC(=O)Cc1ccc(NC(=O)NC(CC)CC)cc1	3.76
CC(C)=CCN1CC2(CCN(Cc3cccc(C#N)c3)CC2)CC1=O	0.9714
Cc1ccc(CNC(C)c2cc(F)ccc2N2CCN(C)CC2)o1 (stereo unspecified)	-9.069
N[C@@H]1CC[C@@H]1NC(=O)c1ccccc1OC(F)(F)C(F)F	-9.663
COc1ccnc(N2CCCN(C(=O)CCc3cnn(C)c3)CC2)n1	-25.81
CC(C)O[C@H]1CN(Cc2cnc3c(-c4ccccc4)cnn3c2)C[C@@H]1O	3.276
Cc1ncsc1C(=O)OCCN1CCCCCC1=O	115.8
CC(C)(C)OC(=O)NCC1CCN(C(=O)c2ccccc2O)CC1	15.84
O=C(c1ccc[nH]1)N1CCN(CC2CCOc3ccccc3C2)CC1 (stereo unspecified)	-0.508
Cc1ccccc1C(NC(=O)Cn1cc(C2CC2)nn1)C1CC1 (stereo unspecified)	6.908
COc1cc(CN2CCCCCC2c2cccs2)cc(OC)c1O (stereo unspecified)	139
Cc1cccc(CNC(=O)c2cccnc2N)c1	165.4
COc1cccc(CC2(C(=O)O)CCN(c3ccc(Cl)cn3)CC2)c1	-33.64
c1ccc(-c2nc(CCNCc3cccnc3)co2)cc1	108.2
CC[C@@]1(O)CCN(C(=O)c2ccc(-n3cnnc3)cc2)C[C@H]1O	5.833
CC(=O)N(Cc1ccoc1)C1CCCCC1	5.985
CN(Cc1cc(=O)c(O)co1)C1CCN(c2ccc(F)cc2)CC1	-14.07
Cn1ccc(CN2CCCN(c3nccs3)CC2)cc1=O	11.25
